N-glyco inh – N-linked glycosylation inhibition; D54 ERlucT glycosylation luciferase reporter, 24 h; percent of 100 nM tunicamycin response; reporter increase, % at 12.5 µM; 360,000 compounds, 0.23% hits;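 active = mean luciferase reporter signal, scaled so untreated is 0 and the glycosylation-blocking control 100, at or above a set limit in every replicate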;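 also: luciferase carries N-glycosylation sites so blocking glycosylation raises the light; 0% = median of neutral control wells and 100% = median of 100 nM tunicamycin wells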
C-LANA FP – blocks KSHV LANA C-terminal domain binding to DNA; MBP-C-LANA/FAM-LBS DNA binding, fluorescence polarization; inhibition, % at 9 µM; 340,000 compounds, 0.078% hits;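 active = highest replicate inhibition at or above 60% at 9 µM, even if other replicates fall short; inactive = all replicates below 60% inhibition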;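 also: 0% = neutral control wells and 100% = 4 µM acridine orange control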
CASP6 VEID inh – blocks human caspase-6 cleavage activity | P55212 | purified caspase-6, Z-VEID-R110 cleavage fluorescence | inhibition, % at 12.5 µM | 350,000 compounds, 0.53% hits;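 active = mean inhibition across replicates at least about 35%, with every replicate also reaching that limit, limit read from the data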;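 also: 0% = median of neutral control wells and 100% = no fluorescence left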
Keap1-Nrf2 PPI – disrupts human Keap1 binding to Nrf2 peptide; Q14145; inhibition, % at 9.4 µM; Keap1 Kelch-Nrf2 peptide fluorescence polarization, 1536-well; 340,000 compounds, 0.15% hits; AID 504523; in the data active = inhibition above about 12%;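 also: human Keap1 Kelch domain with fluorescein labeled Nrf2 9mer peptide probe; 0% = neutral control wells and 100% = peptide positive control; higher means more block of Keap1 binding to Nrf2 peptide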
Target sequence (Q14145 whole entry, looked up, the tested form may be a part): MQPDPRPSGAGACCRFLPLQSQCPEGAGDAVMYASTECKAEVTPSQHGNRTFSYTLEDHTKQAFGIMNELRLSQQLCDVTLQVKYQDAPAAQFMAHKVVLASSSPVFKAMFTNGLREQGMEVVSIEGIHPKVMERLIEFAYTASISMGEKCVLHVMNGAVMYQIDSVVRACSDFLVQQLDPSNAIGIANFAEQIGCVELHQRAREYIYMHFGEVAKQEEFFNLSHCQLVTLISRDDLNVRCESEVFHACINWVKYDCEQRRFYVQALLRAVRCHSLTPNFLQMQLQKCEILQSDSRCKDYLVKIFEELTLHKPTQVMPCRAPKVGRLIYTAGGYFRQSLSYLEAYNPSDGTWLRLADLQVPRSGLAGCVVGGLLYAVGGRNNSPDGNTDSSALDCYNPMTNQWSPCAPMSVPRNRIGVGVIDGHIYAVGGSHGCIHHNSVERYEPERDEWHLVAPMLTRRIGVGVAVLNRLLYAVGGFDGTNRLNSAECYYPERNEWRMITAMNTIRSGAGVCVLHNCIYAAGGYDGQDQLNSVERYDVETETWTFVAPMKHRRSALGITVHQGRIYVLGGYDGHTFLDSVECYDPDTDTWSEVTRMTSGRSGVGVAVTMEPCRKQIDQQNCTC
NSD2 HMT inh – NSD2 (human) methyltransferase inhibition | 310,000 compounds, 0.54% hits | inhibition, % at 12.5 µM | NSD2 peptide methylation, AlphaScreen, 120 min | O96028; in the data active = inhibition above about 50%
HDAC3 inhib – inhibitors of human histone deacetylase 3; inhibition, % at 8.3 µM; AID 2718; O15379; 320,000 compounds, 0.15% hits; recombinant HDAC3, fluorogenic peptide/trypsin coupled, fluorescence; in the data active = inhibition above about 26%, passing the limit was not always enough
* hit, by the source's call; nt = not tested or not shown; + = active, no number. Shown are actives, neighbours in structure and some others; about 1.1% of the full set was active somewhere.

SMILES	N-glyco inh	C-LANA FP	CASP6 VEID inh	Keap1-Nrf2 PPI	NSD2 HMT inh	HDAC3 inhib
COc1ccc(CN(C)C[C@@H]2OCCCC[C@H](C)Oc3ccc(NC(=O)CCC(F)(F)F)cc3C(=O)N([C@H](C)CO)C[C@@H]2C)cc1	nt	nt	-1	nt	nt	nt
O=C(CCN1CCCCC1)NCC[C@H]1CC[C@@H](NC(=O)C2CC2)[C@@H](CO)O1	nt	nt	-5	nt	nt	nt
CS(=O)(=O)Nc1cccc(NC(=O)c2ccc(-n3ccnc3)c3ccoc23)c1	2	nt	3	nt	23	nt
C[C@@H]1CN([C@@H](C)CO)C(=O)c2cccc(NC(=O)c3ccc(-c4nccs4)cc3)c2O[C@@H]1CN(C)Cc1ccc2c(c1)OCO2	nt	nt	2	nt	nt	nt
CN(C)c1ncnc2c1ncn2-c1ccccc1	7	1	-1	-3	-2	nt
C/C(=N\NC(=O)c1ccc(N)cc1)C1CC1	1	1	-7	-5	-4	1
COc1ccccc1-c1c(C)oc2cc(OC(=O)c3ccco3)ccc2c1=O	2	1	nt	0	2	31*
CCC[C@@H](CN1CCC[C@H]1CN1C(N)=NC[C@@H]1Cc1ccccc1)N1C[C@@H]([C@H](C)CC)N(CCc2ccc(Cl)c(Cl)c2)C1=N	1	-10	nt	0	nt	-11
C=CC[C@@H](CC(=O)N(CCO)Cc1ccccc1)C(=O)N[C@@H](COC(=O)[C@@H](CC=C)Cc1ccc(F)cc1)Cc1c[nH]c2ccccc12	-3	0	-3	0	nt	39*
O=C(O)CSc1cc(NS(=O)(=O)c2ccc(Cl)cc2)c2ccccc2c1O	9	2	96*	2	137*	-4
O=C(C[C@@H]1C=C[C@H](NC(=O)c2ccncc2)[C@H](CO)O1)Nc1ccccc1	nt	nt	2	nt	nt	nt
C/C=C/c1ccc([C@H]2[C@@H](CO)N(Cc3cncnc3)C23CN(C(=O)CC)C3)cc1	nt	nt	-1	nt	nt	nt
CCC(=O)N1CCC1(C)C(=O)Nc1cccc2cccnc12 (stereo unspecified)	1	nt	78*	nt	1	nt
Cc1ccc(C)c(N2CCN(c3cnn(-c4nc5ccccc5s4)c(=O)c3Cl)CC2)c1	114*	-1	nt	-3	-2	-7
N#C[C@@H]1[C@H](c2ccccc2-c2ccccc2)[C@H](CO)N1C(=O)Cc1ccccc1	nt	nt	-1	nt	nt	nt
CO[C@@H]1CN(C)C(=O)c2cc(NC(=O)C3CC3)ccc2OC[C@H](C)N(Cc2cccc(F)c2)C[C@H]1C	nt	nt	-2	nt	nt	nt
C=CC[C@H](CC(=O)N(CCO)Cc1ccccc1)C(=O)N[C@@H](COC(=O)[C@@H](CC=C)Cc1ccc(F)cc1)Cc1c[nH]c2ccccc12	2	1	-1	1	nt	39*
CCCC(=O)Nc1ccc2c(c1)OC[C@H](C)N(C(=O)CC)C[C@@H](C)[C@@H](OC)CN(C)C2=O	nt	nt	0	nt	nt	nt
CN(C)C(CNC(=O)CSc1nc2sc3c(c2c(=O)n1C)CCCC3)c1ccccc1 (stereo unspecified)	33*	31	1	-6	0	2
Cc1ccc(S(=O)(=O)N(CC(=O)Nc2ccccc2C(=O)O)c2cccc(Cl)c2C)cc1	2	5	47*	-1	9	-5
O=C(C[C@@H]1C[C@@H]2c3cc(NC(=O)c4cccnc4)ccc3O[C@@H]2[C@H](CO)O1)NCC1CC1	nt	nt	-3	nt	nt	nt
Nc1nc(-c2ccccc2)[nH]c(=O)c1N=O	0	-1	49*	-6	-6	5
CO[C@H]1CN(C)C(=O)c2ccc(NC(=O)NC(C)C)cc2OC[C@H](C)N(CCC(F)(F)F)C[C@@H]1C	nt	nt	0	nt	nt	nt
CCCCn1c(N)c(N(CC(C)C)C(=O)c2cc(-c3ccco3)nc3ccccc23)c(=O)[nH]c1=O	-1	0	39*	-10	4	3
Nc1ccc(Br)c2cccnc12	14	0	30	1	99*	-1
SMILES	N-glyco inh	C-LANA FP	CASP6 VEID inh	Keap1-Nrf2 PPI	NSD2 HMT inh	HDAC3 inhib
O=C(C[C@H]1CC[C@H](NC(=O)Nc2ccc3c(c2)OCO3)[C@@H](CO)O1)NCCCN1CCOCC1	nt	nt	-1	nt	nt	nt
CN(C)c1ccc2c(c1)[C@@H]1C[C@@H](CC(=O)N3CCOCC3)O[C@@H](CO)[C@@H]1O2	nt	nt	55*	nt	nt	nt
CSc1ccccc1NC(=O)COC(=O)/C=C/c1ccco1	3	2	41*	-5	-1	0
CO[C@H]1CN(C)C(=O)c2cc(NC(C)=O)ccc2OC[C@H](C)N(S(=O)(=O)c2cn(C)cn2)C[C@H]1C	nt	nt	36*	nt	nt	nt
Fc1ccc(NC(=S)Nc2cccc3cnccc23)cc1	7	-1	36*	3	30	5
CN(Cc1ccco1)c1ncnc2ccc(-c3ccoc3)cc12	-3	-1	39*	6	nt	4

High-throughput results from PubChem BioAssay.
